The nature of assay [1]: qHTS assay to identify aromatase inhibitors - cell viability counter screen (AID 743084).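 Also: cells stimulated with testosterone during compound exposure; nearly all actives have a fitted effect of over 55% in size.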 Also: potency is read from the fitted curve at half-maximal effect.
Assay [2] concerns the target Aryl hydrocarbon receptor (Homo sapiens) (UniProt P35869). The experiment in a line: qHTS assay to identify small molecule that activate the aryl hydrocarbon receptor (AhR) signaling pathway (AID 743085). Also: nearly all actives have a fitted effect of over 15% in size. Also: potency is read from the fitted curve at half-maximal effect.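 As to activation: HG2L7.5c1 human HepG2 liver cells with stably integrated DRE-driven firefly reporter; series mostly up to about 70 µM.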 The method, boiled down: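 Measured in HG2L7.5c1 cells: CellTiter-Fluor signal (30 min incubation, 37C) for viability, then luciferase luminescence (30 min, room temperature). Compound contact time was 24 h at 37C, following a 5 h pre-incubation.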

Assay [3] can be described thus: qHTS assay to identify small molecule that activate the aryl hydrocarbon receptor (AhR) signaling pathway - cell viability counter screen (AID 743086). Also: nearly all actives have a fitted effect of over 45% in size. Also: potency is read from the fitted curve at half-maximal effect. The method, boiled down:
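HepG2-AhR-luc (HG2L7.5c1) cells, 4000/well, were preincubated 5 h at 37C, exposed to compound in qHTS format for 24 hr at 37C, then given CellTiter-Fluor for 30 min; viability was read as fluorescence in the reporter wells.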

The target of assay [4] is Peroxisome proliferator-activated receptor gamma (Homo sapiens) (UniProt P37231). Briefly: qHTS assay to identify small molecule agonists of the peroxisome proliferator-activated receptor gamma (PPARg) signaling pathway (AID 743094; active = well fitted activation curve with a large enough effect in the signal ratio in the repeat runs, not every such curve was filed as active; the % refers to the signal ratio). The method, boiled down:
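HEK293H PPARg-bla cells, 5 h settle at 37C/5% CO2; compound (DMSO) 17 h, 37C; B/G FRET substrate 1 h RT; fluorescence intensity read-out. qHTS format.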

For assay [5] the target is unchanged. The experiment in a line: qHTS assay to identify small molecule antagonists of the peroxisome proliferator-activated receptor gamma (PPARg) signaling pathway (AID 743191; calls by dose curve; also: nearly all actives have a fitted effect of over 30% in size; also: potency is read from the fitted curve at half-maximal effect). The method, boiled down:
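GeneBLAzer PPARg UAS-bla HEK293H cells carrying a UAS-driven beta-lactamase reporter were plated at 3000 cells/well, preincubated 5 h at 37C, then given compound for 17 h at 37C; LiveBLAzer B/G FRET substrate was read after 1 h at room temperature.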

The nature of assay [6]: qHTS assay to identify small molecule antagonists of the peroxisome proliferator-activated receptor gamma (PPARg) signaling pathway - cell viability counter screen (AID 743194). Also: nearly all actives have a fitted effect of over 55% in size. As to conditions: Potency: co-treated with 50 nM rosiglitazone unless noted. The method, boiled down: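 PPARg-UAS-bla HEK293H cells were plated, rested 5 h at 37 C, then treated with compounds plus rosiglitazone (50 nM final) for 17 h at 37 C; viability was then read by CellTiter-Glo luminescence after 30 min at room temperature.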

Assay [7] in a line: qHTS assay for small molecule agonists of the antioxidant response element (ARE) signaling pathway - cell viability counter screen (AID 743203; calls by dose curve; also: nearly all actives have a fitted effect of over 55% in size). The method, boiled down:
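Luminescence read-out (CellTiter-Glo, 30 min at room temperature) measured cell viability in the same wells as the ARE beta-lactamase reporter. HepG2 ARE-bla cells were treated with compounds for 16 hrs at 37C/5% CO2.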

Assay [8] is described as follows: qHTS assay for small molecule activators of the heat shock response signaling pathway - cell viability counter screen (AID 743209). Also: nearly all actives have a fitted effect of over 50% in size. In a few lines: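 HSE-bla HeLa; 1500 cells/well; overnight 37 C, 5% CO2; compound 5 h 37 C; LiveBLAzer B/G substrate 2.5 h RT; CellTiter-Glo 30 min RT; luminescence.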
The nature of assay [9]: qHTS assay for small molecule agonists of the antioxidant response element (ARE) signaling pathway (AID 743202; active = well fitted activation curve with a large enough effect in the signal ratio in the repeat runs, not every such curve was filed as active; the % refers to the signal ratio). The method, boiled down: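 Following a 16 h, 37 C exposure of reporter HepG2 cells (ARE-driven beta-lactamase, 2,000 cells/well) to compounds, FRET substrate was applied for 2 h at room temperature and fluorescence intensity recorded.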
Assay [10] is described as follows: qHTS assay for small molecule activators of the heat shock response signaling pathway (AID 743210; active = well fitted activation curve with a large enough effect in the signal ratio in the repeat runs, with a control signal flat, not every such curve was filed as active; the % refers to the signal ratio; also: series mostly up to about 63 µM). In a few lines: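 Heat shock element–beta-lactamase HeLa reporter cells; qHTS with compounds for 5 h at 37 C; detection by FRET substrate fluorescence after 2.5 h at RT.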

Each structure is given as a SMILES string. Values joined by “and” are separate entries in the source; they are usually repeats but may differ in a detail not shown here. Equal values may be shown once. Records with an inconclusive call do not appear. The source holds several records for some structures; these can differ, active in one and inactive in another. Active and inactive are the calls of the source. Unless noted, calls follow the shape of the dose curve; as a rule, active = well fitted curve in the direction sought with a large enough effect in the repeat runs; inconclusive = weak or mixed curves; inactive = no such curve, though single readings can be large; an effect the other way counts as inactive or inconclusive.

Peroxisome proliferator-activated receptor gamma (Homo sapiens), sequence (P37231 whole entry, looked up): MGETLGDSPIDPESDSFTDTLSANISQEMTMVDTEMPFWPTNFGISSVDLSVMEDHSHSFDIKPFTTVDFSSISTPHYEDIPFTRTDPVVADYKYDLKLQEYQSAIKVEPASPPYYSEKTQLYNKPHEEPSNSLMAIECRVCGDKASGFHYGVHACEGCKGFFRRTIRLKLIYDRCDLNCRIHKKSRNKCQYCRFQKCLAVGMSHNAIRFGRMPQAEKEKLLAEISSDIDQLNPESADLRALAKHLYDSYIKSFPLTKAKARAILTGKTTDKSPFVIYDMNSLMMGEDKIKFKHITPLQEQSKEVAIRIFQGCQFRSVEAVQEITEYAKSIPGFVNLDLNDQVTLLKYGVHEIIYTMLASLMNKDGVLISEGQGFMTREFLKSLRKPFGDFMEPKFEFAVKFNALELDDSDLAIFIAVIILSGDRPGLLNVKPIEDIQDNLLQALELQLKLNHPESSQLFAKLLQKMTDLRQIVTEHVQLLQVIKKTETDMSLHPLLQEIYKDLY
Aryl hydrocarbon receptor (Homo sapiens), sequence (P35869 whole entry, looked up): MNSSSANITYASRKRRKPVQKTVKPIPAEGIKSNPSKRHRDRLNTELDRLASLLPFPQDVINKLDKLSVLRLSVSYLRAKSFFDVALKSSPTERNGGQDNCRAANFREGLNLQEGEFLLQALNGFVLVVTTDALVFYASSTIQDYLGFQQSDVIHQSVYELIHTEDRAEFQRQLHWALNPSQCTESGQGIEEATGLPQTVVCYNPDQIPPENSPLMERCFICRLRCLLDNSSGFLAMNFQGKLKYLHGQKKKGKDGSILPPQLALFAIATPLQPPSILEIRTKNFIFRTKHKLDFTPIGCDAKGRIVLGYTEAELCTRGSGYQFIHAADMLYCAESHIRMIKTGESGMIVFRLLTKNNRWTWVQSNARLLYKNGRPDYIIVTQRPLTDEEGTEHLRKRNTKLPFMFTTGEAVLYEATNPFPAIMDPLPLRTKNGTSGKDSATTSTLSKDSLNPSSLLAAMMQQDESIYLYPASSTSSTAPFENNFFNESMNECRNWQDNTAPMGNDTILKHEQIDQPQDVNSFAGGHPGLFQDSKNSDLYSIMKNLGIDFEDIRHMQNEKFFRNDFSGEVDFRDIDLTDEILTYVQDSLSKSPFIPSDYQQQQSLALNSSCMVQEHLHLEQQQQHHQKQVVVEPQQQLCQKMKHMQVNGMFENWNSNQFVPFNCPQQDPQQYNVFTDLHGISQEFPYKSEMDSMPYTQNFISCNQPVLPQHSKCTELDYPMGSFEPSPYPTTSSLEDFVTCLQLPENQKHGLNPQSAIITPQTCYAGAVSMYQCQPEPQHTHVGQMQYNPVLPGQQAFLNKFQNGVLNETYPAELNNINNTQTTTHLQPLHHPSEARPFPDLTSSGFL

Consider `OCCOCCO`, for which the Potency result in assay [1], in [2], in assay [3], in assay [4], in assay [5] and in assay [6] was “inactive” each time. For the same compound, the Potency result in assay [7] and in [8] was “inactive” each time.

Turning to `CC1CC(=O)O1` (stereo unspecified), the Potency entry in assay [1], in assay [2], in [3], in assay [4], in [5] and in assay [6] was “inactive” each time. The Potency result in assay [9], in assay [7], in assay [8] and in assay [10] was “inactive” throughout.

As for `S=c1[nH]c2ccccc2[nH]1`, the Potency entry in assay [1], in assay [3], in [4], in assay [5], in assay [6] and in assay [7] was “inactive” in each case. Further, the Potency result in [8] and in assay [10] was “inactive” each time. Moreover, in [2], the Potency is 68.6 µM (active).

On to `COP(=S)(OC)SCn1nnc2ccccc2c1=O`, for which the Potency entry in assay [1], in [2], in [3], in [4], in assay [6] and in assay [9] was “inactive” throughout. Besides, the Potency entry in assay [7], in [8] and in assay [10] was “inactive” throughout. Further, the Potency in [5] was 49 µM (active).

`CCCCCCCCCc1ccc(O)cc1`: the Potency in [1] is 55 µM (active). Besides, the Potency result in [2], in assay [3] and in [4] was “inactive” in each case.

As to `CC1(C)Cc2cccc(O)c2O1`, the Potency result in assay [1], in assay [2], in assay [3], in assay [4], in assay [5] and in assay [6] was “inactive” each time. For the same compound, the Potency result in assay [7], in assay [8] and in assay [10] was “inactive” in each case.

As to `N#Cc1cccnc1`, the Potency result in [1], in [2], in assay [3], in assay [4], in assay [5] and in assay [6] was “inactive” in each case. Moreover, the Potency entry in [7], in assay [8] and in assay [10] was “inactive” in each case.

As to `Nc1ncn[nH]1`, the Potency result in assay [1], in assay [2], in [3], in assay [4], in assay [5] and in assay [6] was “inactive” in each case. The Potency result in [9], in assay [7], in assay [8] and in assay [10] was “inactive” throughout.

`C[N+](C)(C)C`: the Potency entry in [1], in assay [2], in assay [3], in assay [4], in assay [5] and in [6] was “inactive” throughout. In addition, the Potency entry in assay [9], in assay [7] and in assay [8] was “inactive” in each case.

With `NN=C(N)N`, the Potency entry in assay [1], in assay [3], in assay [4], in assay [5], in [6] and in assay [9] was “inactive” in each case. Moreover, the Potency entry in [7], in assay [8] and in [10] was “inactive” in each case. In addition, in [2], the Potency was 30.6 µM (active).

In the case of `CCCCCCCCCCCCCl`, the Potency entry in assay [1], in [2], in assay [3], in [4], in assay [5] and in [6] was “inactive” throughout. Also, the Potency entry in assay [9], in assay [7], in assay [8] and in [10] was “inactive” in each case.

For the compound `O=C(O)CF`, the Potency entry in assay [1], in assay [2], in assay [3], in [4], in [5] and in assay [6] was “inactive” throughout. Moreover, the Potency entry in assay [9], in assay [7] and in [8] was “inactive” in each case.

`CN(C)c1nc(=O)n(C2CCCCC2)c(=O)n1C`: the Potency result in [1], in assay [2], in assay [3], in assay [4], in assay [5] and in assay [6] was “inactive” throughout. Further, the Potency result in assay [7], in assay [8] and in assay [10] was “inactive” throughout.

For the compound `Nc1ccc2ccccc2c1`, the Potency result in assay [1], in [3], in assay [4], in assay [5], in assay [6] and in [9] was “inactive” throughout. Moreover, the Potency entry in assay [7], in [8] and in assay [10] was “inactive” each time. Moreover, the Potency in [2] is 20.9 µM (active) and 27.3 µM (active).

`CNC(=O)CSP(=S)(OC)OC`: the Potency result in assay [1], in assay [2], in [3], in assay [4], in [5] and in [7] was “inactive” each time. In addition, the Potency entry in assay [8] and in [10] was “inactive” in each case.

Consider `CCCCSP(=O)(SCCCC)SCCCC`, for which the Potency entry in assay [1], in assay [2], in assay [3], in assay [4], in assay [6] and in assay [9] was “inactive” each time. Besides, the Potency result in assay [7], in assay [8] and in assay [10] was “inactive” throughout.

For the compound `Clc1ccc(C(Cl)(Cl)Cl)cc1`, the Potency entry in assay [1], in assay [2], in assay [3], in [4], in [5] and in assay [9] was “inactive” in each case. Also, the Potency entry in assay [7], in [8] and in assay [10] was “inactive” throughout.

Turning to `CCCCOC(=O)COC(=O)c1ccccc1C(=O)OCCCC`, the Potency result in assay [1], in assay [2], in assay [3], in [4], in assay [5] and in [7] was “inactive” throughout. Besides, the Potency entry in assay [8] and in [10] was “inactive” throughout.

Regarding `CC(C)(C#N)N=NC(C)(C)C#N`, the Potency result in assay [1], in assay [2], in [3], in assay [4], in assay [5] and in [9] was “inactive” each time. The Potency entry in [7], in assay [8] and in assay [10] was “inactive” in each case.

As to `CCCCOCC1CO1` (stereo unspecified), the Potency entry in assay [1], in [2], in assay [3], in assay [4], in assay [5] and in assay [9] was “inactive” throughout. The Potency entry in assay [7], in assay [8] and in assay [10] was “inactive” throughout.

As for `CCNCC`, the Potency result in assay [1], in [2], in assay [3], in assay [4], in [5] and in [9] was “inactive” each time. Further, the Potency entry in assay [7], in assay [8] and in [10] was “inactive” in each case.

For `C[C@]12CCC(=O)C=C1CC[C@@H]1[C@@H]2CC[C@@]2(C)[C@H]1CC[C@]2(C)O`, the Potency entry in assay [1], in assay [2], in [3], in assay [4], in assay [6] and in [7] was “inactive” each time. The Potency entry in [8] and in assay [10] was “inactive” throughout.

For the compound `CC[n+]1c(-c2ccccc2)c2cc(N)ccc2c2ccc(N)cc21`, the Potency entry in [1] is “inactive and 30.5 µM (active)”; in assay [2] it was 26.6 µM (active) and 29.8 µM (active) and 12.1 µM (active); in [3], “inactive and 12.1 µM (active)”; in assay [5], 48.8 µM (active) and 26.6 µM (active). Besides, the Potency entry in assay [4], in [7] and in assay [8] was “inactive” throughout.

Regarding `N#Cc1nn(-c2c(Cl)cc(C(F)(F)F)cc2Cl)c(N)c1S(=O)C(F)(F)F` (stereo unspecified), the Potency entry in assay [1], in assay [2], in [4], in [5] and in assay [8] was “inactive” in each case. Further, the Potency result in [3] was “inactive and 30.8 µM (active)”.

With `C=CC(Cl)CCl` (stereo unspecified), the Potency result in [1], in [2], in [3], in assay [4], in assay [5] and in [7] was “inactive” each time. For the same compound, the Potency result in [8] and in assay [10] was “inactive” each time.

Source of the values: PubChem BioAssay (Tox21).
